Measured values from PubChem BioAssay (NCATS).
Records with an inconclusive call do not appear. Activity calls are given as the source filed them. Calls come from the whole dose curve; as a rule, active = well fitted curve in the direction sought with a large enough effect; inconclusive = small, poorly fitted or top-dose-only effect, or another doubt; inactive = no such curve, though single readings can be large; an effect the other way counts as inactive or inconclusive.

Experiments:
[1] = qHTS of pediatric cancer cell lines to identify multiple opportunities for drug repurposing: Primary screen for Saos-2 cells (AID 1347097); note: nearly all actives have a fitted effect of over 40% in size
Outline: (§1)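 ATP-based luminescence (CellTiter-Glo) quantifies viability after a 48-hour exposure. Compounds are dosed across 8 or 11 final concentrations; DMSO and 2.3 µM bortezomib serve as controls.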

[2] = qHTS of pediatric cancer cell lines to identify multiple opportunities for drug repurposing: Primary screen for SK-N-SH cells (AID 1347098);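 note: DMSO served as neutral control and bortezomib at 2.3 µM as positive control; nearly all actives have a fitted effect of over 65% in size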
Outline: (§2)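 Cells (500-1,000/well) rested 5 h, then received compounds for 48 h; metabolically active cells were measured by CellTiter-Glo luminescence. Final concentrations spanned up to 46 µM (MIPE, 11-point) or 0.59 nM-46 µM (NPC, 8-point) in primary screens, 11-point in follow-ups.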

[3] = qHTS of pediatric cancer cell lines to identify multiple opportunities for drug repurposing: Primary screen for NB1643 cells (AID 1347099); note: nearly all actives have a fitted effect of over 50% in size
Outline: as §1

[4] = qHTS of pediatric cancer cell lines to identify multiple opportunities for drug repurposing: Primary screen for LAN-5 cells (AID 1347100)
Outline: (§3)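 Cells (500-1,000/well) in growth media were settled 5 h at 37 degrees C, then given compounds for 48 h. Viability was read as CellTiter-Glo luminescence. Primary runs used MIPE at 11 points (0.78 nM-46 µM) and NPC at 8 points (0.59 nM-46 µM); follow-ups used 11 points.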

[5] = qHTS of pediatric cancer cell lines to identify multiple opportunities for drug repurposing: Primary screen for BT-12 cells (AID 1347101); note: nearly all actives have a fitted effect of over 25% in size
Outline: as §2

[6] = qHTS of pediatric cancer cell lines to identify multiple opportunities for drug repurposing: Primary screen for Rh18 cells (AID 1347102); note: nearly all actives have a fitted effect of over 65% in size
Outline: as §3

[7] = qHTS of pediatric cancer cell lines to identify multiple opportunities for drug repurposing: Primary screen for RD cells (AID 1347104); note: nearly all actives have a fitted effect of over 55% in size
Outline: as §1

[8] = qHTS of pediatric cancer cell lines to identify multiple opportunities for drug repurposing: Primary screen for MG 63 (6-TG R) cells (AID 1347105); note: nearly all actives have a fitted effect of over 50% in size
Outline: as §1

[9] = qHTS of pediatric cancer cell lines to identify multiple opportunities for drug repurposing: Primary screen for control Hh wild type fibroblast cells (AID 1347106);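 note: series mostly up to about 46 µM; a drop in luminescence marks cytotoxicity and a rise apparent proliferation; nearly all actives have a fitted effect of over 55% in size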
Outline: as §3

[10] = qHTS of pediatric cancer cell lines to identify multiple opportunities for drug repurposing: Primary screen for Rh30 cells (AID 1347107); note: series mostly up to about 46 µM; nearly all actives have a fitted effect of over 75% in size
Outline: as §3

[11] = qHTS of pediatric cancer cell lines to identify multiple opportunities for drug repurposing: Primary screen for OHS-50 cells (AID 1347103); note: nearly all actives have a fitted effect of over 40% in size
Outline: as §2

[12] = qHTS of pediatric cancer cell lines to identify multiple opportunities for drug repurposing: Primary screen for Rh41 cells (AID 1347108);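 note: series mostly up to about 46 µM; luminescence drop marks cytotoxic hits; nearly all actives have a fitted effect of over 70% in size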
Outline: as §1

Measured: Potency

COC(=O)/C=C\C(=O)OC
not listed: [11] | [12]
inactive: all other assays above

Cc1cccc(C)c1NC(=O)c1cc(S(N)(=O)=O)c(Cl)cc1O
not listed: [8]
inactive: all other assays above

CC(NN)c1ccccc1 (stereo unspecified)
not listed: [11]
inactive: all other assays above

Cc1cnc(NS(=O)(=O)c2ccc(N)cc2)nc1
not listed: [11]
inactive: all other assays above

CCCC(=O)OCOC(=O)C1=C(C)NC(C)=C(C(=O)OC)C1c1cccc(Cl)c1Cl (stereo unspecified)
not listed: [11]
inactive: all other assays above

O=C(O)C(=O)Nc1cccc(-c2nn[nH]n2)c1
not listed: [11]
inactive: all other assays above

O=C1c2ccccc2CCc2ccccc21
not listed: [10] | [11]
inactive: all other assays above

N#Cc1cc(NC(=O)C(=O)O)c(Cl)c(NC(=O)C(=O)O)c1
not listed: [9] | [10] | [11]
inactive: all other assays above

CCCCCCCC(=O)[O-].CCCCCCCC(=O)[O-].[Zn+2]
not listed: [11]
inactive: all other assays above

O=P(O)(O)OCC(O)CO (stereo unspecified)
not listed: [11]
inactive: all other assays above
